Nrf2 inh = Nrf2 qHTS screen for inhibitors; Potency, µM (titrated, usually from 46 µM), for inactives: at the top dose activity change, negative = inhibition, hits mostly inhibitors; actives 2.1% (n = 360,000); A549 ARE-Fluc reporter, luciferase luminescence, 18-24 h; AID 504444, 2011; further: potency means the concentration at half of the fitted maximal effect; on the % scale 0 is the no-effect control and ±100 the full control effect; nearly all actives have a fitted effect of over 60% in size
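In this cell-based qHTS, ARE-driven firefly luciferase in A549 cells reports Nrf2 activity; the luminescent signal after BugLite lysis is the measured value, with a prior CellTiter-Fluor read for cell health.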
Nrf2 activator = qHTS of Nrf2 Activators | AREc32 ARE-luciferase reporter (MCF7-derived line), luminescence, 24 h | Potency, µM (top dose mostly 46.1 µM), inactives show at the top dose activation, most hits filed as activators | actives 0.31% (n = 410,000) | AID 624171, 2012; further: potency means the concentration at half of the fitted maximal effect; % of control where 0% means no effect; nearly all actives have a fitted effect of over 65% in size
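Steps: seed AREc32_Fluc cells (1000/well, 5% FBS OPTI-MEM); incubate overnight at 37 deg C; add 23 nL compound; incubate 24 hr; add Steady-Glo; hold 30 min RT; read luminescence.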
GRP78 ERSR act = qHTS for Inducers of the Endoplasmic Reticulum Stress Response (ERSR) in Human Glioma: qHTS; U87-MG GRP78 promoter luciferase reporter, 16 h; Potency, µM, for the others: at the top dose activation, actives largely listed as activators; actives 0.02% (n = 420,000); further: potency means the concentration at half of the fitted maximal effect; series mostly up to about 76 µM; % of control where 0% means no effect; nearly all actives have a fitted effect of over 35% in size
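Stably transfected U87-MG glioma cells carrying a GRP78-based luciferase sensor; 16 h compound incubation. Luminescence end-point read 10 min after Bright-Glo addition at room temperature.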
A549 tox = Nrf2 qHTS screen for inhibitors: counterscreen for cytotoxicity; A549 ARE-Fluc cells, CellTiter-Fluor viability, 18-24 h; Potency, µM (titrated, usually from 46 µM), inactives show at the top dose activity change, negative = cytotoxicity, usual class: inhibitors; actives 0.16% (n = 390,000); AID 504648, 2011; further: potency means the concentration at half of the fitted maximal effect; on the % scale 0 is the no-effect control and ±100 the full control effect
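Cytotoxicity counterscreen: CellTiter-Fluor fluorescence was measured in A549 ARE_Fluc cells after 18-24 h of compound exposure in a concentration series. The subsequent BugLite luminescent read reports ARE-luciferase activity.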
TSG101-PTAP inh = qHTS Assay for Iinhibitors of HIV-1 Budding by Blocking the Interaction of PTAP/TSG101; Tumor susceptibility gene 101 protein (Homo sapiens), Q99816; Fluorescence polarization, FITC-PTAP peptide / Tsg101 binding; Potency, µM (highest dose often 115 µM), for inactives: at the highest dose activity change, negative = inhibition, most hits filed as inhibitors; 340,000 tested, under 10 active; AID 493005, 2010; active means well fitted inhibition curve with a large enough effect in the main read-out, with a control signal flat, not every such curve was filed as active; inconclusive means small, poorly fitted or top-dose-only effect, or effect the other way, or a change in a side signal; inactive means no such curve, though single readings can be large or run the other way; further: potency means the concentration at half of the fitted maximal effect; % of control where 0% means no effect
Target sequence (Q99816 whole entry, looked up): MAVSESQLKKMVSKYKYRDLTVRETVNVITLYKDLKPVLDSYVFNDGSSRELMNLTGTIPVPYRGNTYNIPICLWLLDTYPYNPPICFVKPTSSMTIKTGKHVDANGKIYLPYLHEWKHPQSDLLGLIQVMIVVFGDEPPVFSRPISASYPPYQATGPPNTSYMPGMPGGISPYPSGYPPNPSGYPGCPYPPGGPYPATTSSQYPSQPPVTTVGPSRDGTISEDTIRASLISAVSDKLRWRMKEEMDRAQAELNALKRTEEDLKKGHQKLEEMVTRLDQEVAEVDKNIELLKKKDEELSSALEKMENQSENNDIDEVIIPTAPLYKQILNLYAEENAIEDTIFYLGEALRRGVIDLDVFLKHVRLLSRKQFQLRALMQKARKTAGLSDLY
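FP read-out: FITC-PTAP peptide, 50 nM final, binding Tsg101 binding domain, 10 uM final; 20 min, r.t.; 10 mM HEPES pH 7.5, 0.15 M NaCl, 0.01% Tween 20, 3 mM EDTA, 0.1 mM TCEP.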
miR-21 act = qHTS Assay for Modulators of miRNAs and/orActivators of miR-21; Potency, µM (top dose mostly 38.3 µM), without a hit: at the highest dose activity change, positive = activation, actives largely listed as activators; HeLa miR-21 FLuc reporter, luciferase, 48 h; 340,000 tested, under 10 active;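 further: % of control where 0% means no effect; miR-21 action dims this reporter so a rising signal means less miR-21 action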
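HeLa miR-21-FLuc reporter line, endogenous miR-21; 2000 cells/well in DMEM/10% FBS; compound titration up to ~40uM final, 48 h, 37 degree Celsius; luciferase detection reagent, 15 min lysis, CCD luminescence.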
* = called active by the depositor; ? = inconclusive; . = no result given; ! = not confirmed by another sample; [ ] = remark or other dose. The list is not random: actives were taken first. Their share in the collection is about 2.1%. Unless noted, the call rests on the fitted dose curve; in most records, active means well fitted curve in the direction sought with a large enough effect; inconclusive means small, poorly fitted or top-dose-only effect, or another doubt; inactive means no such curve, though single readings can be large; an effect the other way counts as inactive or inconclusive.

SMILES | Nrf2 inh | Nrf2 activator | GRP78 ERSR act | A549 tox | TSG101-PTAP inh | miR-21 act
CC(C)(C)n1ncc2c(=O)n(Cc3cccc(OC(F)F)c3)cnc21 | . | . | -0.5% | . | . | .
O=C(Nc1ccccn1)Nc1ccccc1[N+](=O)[O-] | 20.9% | 3.98µM* | 7.9% | -0.3% | -2.7% | -60.7%
C=C1C(=O)C=C2CN(C(=O)c3ccccc3)[C@@](Cc3ccc(F)cc3)(C(=O)OC)[C@@H]12 | 13µM* | -2.9% | -11.6% | 10.3µM* | 1.6% | 27.2%
O=C(Nc1nnc(-c2ccco2)o1)c1ccc(S(=O)(=O)N2CCCC2)cc1 | ? | -0.5% | -0.9% | -11.0% | -7.9% | 20.6%
Cc1cccc(COCC(CC(C)C)N2CCN(C(=O)c3ccc(C(C)(C)C)cc3)CCC2=O)c1 (configuration not stated) | 23.1µM* | -5.6% | -3.9% | ? | -2.2% | 0.7%
CC(C)(C)c1ccc(NC(=O)N2CCN(c3ccc([N+](=O)[O-])cn3)CC2)cc1 | 13µM* | 3.7% | -4.3% | -8.0% | -0.3% | -2.8%
COc1ccccc1NC(=O)c1nc(S(=O)(=O)Cc2ccccc2)ncc1Cl | ? | ? | 4.5% | -27.2% | 2.6% | ?
Cc1ccc(NS(=O)(=O)c2cc3c(cc2N2CCCCC2)NC(=O)CC3)cc1C | ? | . | . | -16.7% | . | .
CC(C)C[C@@H](CN=[N+]=[N-])N1CCN(CCc2ccccc2)CCC1=O | . | . | -2.6% | . | . | .
CCOc1cccc(NCc2cc3c(C(C)(C)C)nn(-c4ccccc4)c3[nH]c2=O)c1 | 20.6µM* | 22.6% | -1.4% | ? | -1.1% | 0.6%
CCOC(=O)c1ccc(NC(=O)c2nc(S(=O)(=O)Cc3ccccc3)ncc2Cl)cc1 | ? | 3.16µM* | -13.1% | ? | 5.2% | ?
CN(N=Cc1ccccc1O)c1ccc2ccccc2n1 | . | 4.47µM* | -2.1% | . | . | .
Clc1ccc(CN(CC2CCCO2)C(c2cccs2)c2nnnn2C2CCCC2)cc1 (configuration not stated) | 11.6µM* | -0.4% | -3.2% | -26.3% | -5.8% | -2.0%
Cc1cc(C)n(-c2cccc(C(=O)NCC3Cc4cccc(-c5cccnc5)c4O3)c2)n1 (configuration not stated) | . | . | -2.3% | . | . | .
O=[N+]([O-])c1ccc(O)c2cccnc12 | -25.0% | 2.7% | -1.8% | -10.3% | -1.7% | -3.0%
CCOCCCNc1ncnc2c1[nH]c1ccccc12 | 23.1µM* | 11.0% | 6.3% | -20.8% | -5.3% | 8.0%
O=C(c1ccccc1O)N(Cc1ccccc1)Cc1cccs1 | 17.9% | . | . | 1.8% | . | .
O=C(c1ccccc1)[C@@H]1[C@@H]2C(=O)N(c3ccc(F)cc3)C(=O)[C@@H]2C2CCCN21 (some centres not stated) | 3.8% | 10µM* | -12.7% | 19.4% | ? | 1.7%
O=S1(=O)C=C(Sc2nc3cc(Cl)ccc3o2)c2ccccc21 | ? | 8.91µM* | -13.8% | ? | 1.9% | 27.4%
CC[N+](C)(C)c1ccc(/C=C/c2ccnc3ccccc23)cc1 | . | . | -9.3% | . | . | .
CCCN1C(=O)/C(=C/c2ccc(N3CCCC3)c(C)c2)NC1=S | 20.6µM* | 4.4% | 3.9% | -15.7% | ? | 6.6%
c1ccc2c(c1)CCCN2 | . | . | 1.3% | . | . | .
O=C(CCCN1C(=O)/C(=C/c2cccs2)SC1=S)NNC(=O)c1ccncc1 | ? | 5.0% | -4.5% | ? | 8.0% | -1.3%
Cc1ccccc1C(=O)Nc1ccc(C(=O)N2CCCC(O)c3cc(Cl)ccc32)c(C)c1 (configuration not stated) | . | . | -1.0% | . | . | .
Cc1cccc(C)c1OCc1cc(C(=O)NCC2CCCCC2)no1 | 10.4% | 0.3% | -3.4% | 10.6% | -0.6% | -2.0%
SMILES | Nrf2 inh | Nrf2 activator | GRP78 ERSR act | A549 tox | TSG101-PTAP inh | miR-21 act
CO/N=C(\C(=O)N[C@@H]1C(=O)N2C(C(=O)[O-])=C(C[n+]3cccc4c3CCCC4)CS[C@H]12)c1csc(N)n1 | . | . | -3.3% | . | . | .
CC(C)COc1ccc(C(=O)Nc2cc(S(=O)(=O)N3CCOCC3)ccc2N2CCCC2)cc1 | 10.0% | -0.2% | -1.5% | -2.8% | 1.0% | .
COc1cccc(-c2nnc(NC(=O)c3ccc(S(=O)(=O)N4CC(C)OC(C)C4)cc3)o2)c1 (configuration not stated) | 9.2µM* | -0.4% | -6.3% | -23.3% | 0.6% | 8.5%
CCCCCOc1ccc(C2SC(=O)NC2=O)cc1OCC (configuration not stated) | . | . | 1.8% | . | . | .
COc1ccc(C(=O)NC(C)c2ccccc2)cc1Br (configuration not stated) | -15.6% | -0.3% | -1.5% | 3.1% | -9.1% | -4.3%
c1ccc2c(c1)[nH]c1c(NCC3CCCO3)ncnc12 (configuration not stated) | 14.6µM* | 6.0% | -4.1% | -3.0% | -7.5% | 14.9%
Cc1oc(-c2cc(F)ccc2F)nc1CN1CCN(c2ncnc3ccccc23)CC1 | 25.9µM* | -0.6% | -3.3% | -8.9% | -2.7% | -14.0%
COc1ccc(OC)c(/C=C/c2sc3ccccc3[n+]2C)c1 | . | . | -2.2% | . | . | .
O=C(Nc1ccc(S(=O)(=O)NC2CCCCC2)cc1)c1ccc(Br)o1 | 14.6µM* | -0.1% | -2.2% | -12.6% | -1.4% | 9.3%
COc1cccc(C(=O)Nc2nc(-c3ccc4c(c3)OCO4)cs2)c1 | 13µM* | 3.9% | -1.9% | -22.6% | -0.4% | -8.3%
CCCS(=O)(=O)NCc1c(C)ncc2c1CCN(C(=O)/C=C/c1ccc(F)cc1F)C2 | . | . | -4.4% | . | . | .
COCC1=C(C(=O)OC(C)OC(=O)OC(C)C)N2C(=O)C(NC(=O)/C(=N\OC)c3csc(N)n3)C2SC1 (configuration not stated) | . | . | -3.9% | . | . | .
Cc1ccccc1-c1n[nH]c(=S)n1/N=C/C=C/c1ccco1 | ? | 12.6µM* | -4.0% | -3.5% | 1.6% | 0.4%
CCOc1cc(CNc2ccc(N3CCCCC3)cc2)cc(Br)c1OCC(=O)NC(C)(C)C | 16.4µM* | -0.6% | -3.8% | ? | -4.2% | -12.0%
Cc1ccc(NC(=O)Cc2nc(-c3c[nH]c(C(=O)N4CCCC4)c3)cs2)c(C)c1 | 20.6µM* | 8.9% | -3.0% | -0.5% | -0.1% | .
O=C(Nc1cccc2ccccc12)c1cnn2c1NC(=C1CC1)C=C2C(F)F | . | . | -0.1% | . | . | .

Screening results: PubChem BioAssay, National Center for Advancing Translational Sciences (NCATS)
